Compound activity from PubChem.
PvdQ inh: P. aeruginosa PvdQ acylase inhibition; purified PvdQ acylase, fluorescence plate reader; inhibition, % at 10 µM; 340,000 tested, 0.063% active; AID 488965; in the data active means inhibition above about 30%, passing the limit was not always enough;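 further: 0% = vehicle neutral wells and 100% = reference inhibitor wells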
MOR-DOR ag: OPRM1-OPRD1 heterodimerization agonism; cells, luminescence; activation, % at 9.3 µM; AID 504326; P35372+P41143; 340,000 tested, 0.3% active; in the data active means activation above about 18%;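 further: 0% = vehicle-treated cells and 100% = reference agonist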
Target sequence (P35372 whole entry, looked up): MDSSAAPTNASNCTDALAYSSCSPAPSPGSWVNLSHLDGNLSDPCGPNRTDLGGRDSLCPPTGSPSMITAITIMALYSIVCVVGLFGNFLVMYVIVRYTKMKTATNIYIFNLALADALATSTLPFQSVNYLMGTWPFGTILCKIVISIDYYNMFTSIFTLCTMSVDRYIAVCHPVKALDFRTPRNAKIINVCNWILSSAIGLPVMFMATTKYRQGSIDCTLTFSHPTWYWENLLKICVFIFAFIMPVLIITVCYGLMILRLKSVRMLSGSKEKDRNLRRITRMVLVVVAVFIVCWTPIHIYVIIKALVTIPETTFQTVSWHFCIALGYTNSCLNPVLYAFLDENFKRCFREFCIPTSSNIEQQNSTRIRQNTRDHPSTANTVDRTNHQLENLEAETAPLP
Target sequence (P41143 whole entry, looked up): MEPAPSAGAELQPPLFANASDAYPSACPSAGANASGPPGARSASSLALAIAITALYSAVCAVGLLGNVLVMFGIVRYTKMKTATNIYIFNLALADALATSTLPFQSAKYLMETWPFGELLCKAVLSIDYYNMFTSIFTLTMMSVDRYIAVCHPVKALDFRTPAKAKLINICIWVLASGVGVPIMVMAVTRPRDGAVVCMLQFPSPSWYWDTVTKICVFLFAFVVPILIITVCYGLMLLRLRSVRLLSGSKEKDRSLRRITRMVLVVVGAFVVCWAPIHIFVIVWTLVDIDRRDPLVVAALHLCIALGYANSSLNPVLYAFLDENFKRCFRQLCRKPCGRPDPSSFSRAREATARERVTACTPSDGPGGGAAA
HTR5A inv ctr: counter-screen for OPRM1-OPRD1 inverse agonists: human HTR5A inverse agonism; inhibition, % at 9.3 µM; 340,000 tested, 0.083% active; HTR5A cell line, luminescence; AID 504634; in the data active means inhibition mostly above about 23%, no sharp cut-off; inactive means mostly below about 18%;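 further: 0% = cells with DMSO and 100% = no-cell wells with DMSO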
OPRM1-OPRD1 inv: mu-delta opioid heterodimer inverse agonism; cell-based MOR-DOR heterodimer luminescence; inhibition, % at 9.3 µM; AID 504357; P35372+P41143; 340,000 tested, 0.21% active; in the data active means inhibition above about 22%, passing the limit was not always enough;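 further: 0% = cells with DMSO and 100% = wells without cells with DMSO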
HTR5A ag: activates human HTR5A in OPRM1-OPRD1 agonist counter-screen; AID 504692; P47898; activation, % at 9.3 µM; HTR5A agonist assay, luminescence, cell-based; 340,000 tested, 0.61% active; in the data active means activation mostly above about 9.5%, no sharp cut-off; inactive means mostly below about 7.6%;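 further: 0% = cells with vehicle only and 100% = reference agonist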
CR mimetic SO: lowers age-related superoxide in aged yeast cells; S. cerevisiae aged cells, superoxide DHE fluorescence; active compounds read low; superoxide response (% of plate mean), % at 10 µM; 330,000 tested, 0.18% active; AID 2690;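 active means superoxide response under a set limit, about three screen SD below normal, cut at about 65% in these data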;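 further: yeast aged for seven days with compound at 30 °C before DHE staining; 100% = average MFI of all compound-treated wells on the plate with controls excluded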
CR mimetic CP: confirmation of caloric restriction mimetics inhibiting yeast age-related superoxide; shares compounds with CR mimetic SO; S. cerevisiae aging, superoxide DHE fluorescence; active compounds read low; superoxide response (% of plate), % at 10 µM; 850 tested, 1% active;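 active means superoxide signal below 65% of the plate average of sample wells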;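 further: cells aged with compound for 7 days at 30 degrees C before staining; 100% equals mean DHE fluorescence of all compound wells on the plate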
DHE counter: DHE fluorescence interference, counter-screen artifact; fluorescence response, % at 10 µM; shares compounds with CR mimetic SO; 850 tested, under 10 active; S. cerevisiae BY4741, flow cytometry; active compounds read low;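 active means fluorescence response below 15%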;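 further: percent of the mean fluorescence averaged over all compound wells on the plate; lower means stronger quenching of DHE signal or ROS scavenging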
The depositor's hits bear a star. The list is not random: actives were taken first. Their share in the collection is about 1.3%.

For O=C(CN1CCN(c2ccc([N+](=O)[O-])cc2)CC1)Nc1ccccn1 the results were PvdQ inh 2.1, MOR-DOR ag -1.9, HTR5A inv ctr -4.6, OPRM1-OPRD1 inv 9.6, HTR5A ag 1.3, CR mimetic SO 60.2*, CR mimetic CP 107.3 and DHE counter 114.9.
`CC1CCCCN1C(=O)CSc1nnc(-c2ccccc2O)o1` (stereo unspecified) gave PvdQ inh -3.7, MOR-DOR ag -0.2, HTR5A inv ctr 14.1, OPRM1-OPRD1 inv 1.2, HTR5A ag -5.3 and CR mimetic SO 101.7.
For CC(C)CNS(=O)(=O)c1cc(C(=O)O)c(Cl)cc1Cl the results were PvdQ inh -4.6, MOR-DOR ag -1.6, HTR5A inv ctr 17.7, OPRM1-OPRD1 inv 8.2, HTR5A ag -9.5 and CR mimetic SO 94.1.
Screening CCN(CC)S(=O)(=O)c1cc(NC(=O)CN2CCN(c3ccccn3)CC2)ccc1C returned PvdQ inh -13.2, MOR-DOR ag -2.1, HTR5A inv ctr 1.2, OPRM1-OPRD1 inv 10.6, HTR5A ag 6.1, CR mimetic SO 100.3, CR mimetic CP 97.3 and DHE counter 99.8.
For CCOc1ccc(C(=O)Nc2cccc(C)n2)cc1 the results were PvdQ inh 51.2*, MOR-DOR ag -1.9, HTR5A inv ctr 17.7, OPRM1-OPRD1 inv 7.8, HTR5A ag -7.1 and CR mimetic SO 93.4.
`CN(C)S(=O)(=O)c1ccc(NC(=O)CN2CCN(c3ccccn3)CC2)cc1` gave PvdQ inh -14.0, MOR-DOR ag -0.4, HTR5A inv ctr 12.3, OPRM1-OPRD1 inv 2.0, HTR5A ag -3.5, CR mimetic SO 80.5, CR mimetic CP 107.4 and DHE counter 90.8.
Cc1cc(Nc2nc3ccccc3[nH]c2=O)n(-c2ccccc2)n1 was read as PvdQ inh -0.8, MOR-DOR ag 2.2, HTR5A inv ctr -27.0, OPRM1-OPRD1 inv -11.9, HTR5A ag -4.8 and CR mimetic SO 92.5.
For Cc1cccc(NC(=O)CN2C(=O)N/C(=C/c3ccc(C)s3)C2=O)c1 the results were PvdQ inh 1.2, MOR-DOR ag 23.4*, HTR5A inv ctr -23.4, OPRM1-OPRD1 inv -145.4, HTR5A ag 12.0* and CR mimetic SO 102.4.
Screening O=C(NC1CC1)C1CCN(c2ccc(S(=O)(=O)N3CCOCC3)cc2)CC1 returned PvdQ inh -8.0, MOR-DOR ag -0.9, HTR5A inv ctr -24.1, OPRM1-OPRD1 inv 5.0, HTR5A ag 3.0, CR mimetic SO 64.8*, CR mimetic CP 103.5 and DHE counter 114.1.
For O=C(COC(=O)CCOc1ccccc1)NCCc1ccccc1 the results were PvdQ inh -10.6, MOR-DOR ag -2.0, HTR5A inv ctr 4.0, OPRM1-OPRD1 inv 10.6, HTR5A ag -1.4 and CR mimetic SO 87.8.
For COc1ccc(/C=C/c2n[nH]c(=O)c(C#N)c2C)cc1 the results were PvdQ inh -1.8, MOR-DOR ag -1.7, HTR5A inv ctr -1.2, OPRM1-OPRD1 inv 11.1, HTR5A ag 0.4 and CR mimetic SO 107.4.
Clc1ccc(N(CC2CO2)CC2CO2)cc1 (stereo unspecified) was read as PvdQ inh -9.3, MOR-DOR ag -1.2, HTR5A inv ctr 3.7, OPRM1-OPRD1 inv 5.8 and HTR5A ag -0.9.
`CCCOc1ccccc1C(=O)N(Cc1ccc(C)o1)C1CCS(=O)(=O)C1` (stereo unspecified) gave PvdQ inh -12.6, MOR-DOR ag -0.5, HTR5A inv ctr 3.1, OPRM1-OPRD1 inv 2.8, HTR5A ag -0.8 and CR mimetic SO 108.0.
`COCCNC(=O)CSc1n[nH]c(=O)n1CCc1ccccc1` gave PvdQ inh -1.6, MOR-DOR ag -1.4, HTR5A inv ctr 4.6, OPRM1-OPRD1 inv 7.2, HTR5A ag -1.2 and CR mimetic SO 100.5.
Screening CC(=O)NCCOC(=O)c1nn(Cc2ccccc2)c(=O)c2ccccc12 returned PvdQ inh -5.4, MOR-DOR ag 0.3, HTR5A inv ctr -3.5, OPRM1-OPRD1 inv -2.0, HTR5A ag 1.3 and CR mimetic SO 120.4.
`Cn1cc(CN2CCC(n3nccc3NC(=O)CCCc3ccccc3)CC2)cn1` gave PvdQ inh -16.6, MOR-DOR ag 0.0, HTR5A inv ctr 24.8, OPRM1-OPRD1 inv -0.2, HTR5A ag 2.9 and CR mimetic SO 92.6.
`CCSc1ncc(Cl)c(C(=O)Nc2ccccc2C)n1` gave PvdQ inh 12.7, MOR-DOR ag -0.9, HTR5A inv ctr -11.9, OPRM1-OPRD1 inv 4.2, HTR5A ag 3.4, CR mimetic SO 62.0*, CR mimetic CP 117.9 and DHE counter 123.3.
N#CC(c1ccccc1)c1ccc(C(=O)c2ccc(F)cc2)cc1 (stereo unspecified) was read as PvdQ inh 1.2, MOR-DOR ag 2.7, HTR5A inv ctr -3.5, OPRM1-OPRD1 inv -16.2, HTR5A ag 0.7 and CR mimetic SO 102.9.
For CCCc1nc(SCC(=O)NNC(=O)c2ccc(OC)cc2)c2ccccc2n1 the results were PvdQ inh -3.5, MOR-DOR ag -2.6, HTR5A inv ctr 1.9, OPRM1-OPRD1 inv 13.4, HTR5A ag -0.7 and CR mimetic SO 97.6.
`CCSc1ncc(Cl)c(C(=O)Nc2ccc(S(N)(=O)=O)cc2)n1` gave PvdQ inh -4.4, MOR-DOR ag -1.1, HTR5A inv ctr 5.8, OPRM1-OPRD1 inv 4.8, HTR5A ag -1.6, CR mimetic SO 63.3*, CR mimetic CP 101.8 and DHE counter 102.4.
For CC(c1ccco1)N(C(=O)c1ccccc1NS(=O)(=O)c1ccc(Cl)c([N+](=O)[O-])c1)c1ccccn1 (stereo unspecified) the results were PvdQ inh -6.4, MOR-DOR ag 3.6, HTR5A inv ctr -9.6, OPRM1-OPRD1 inv -19.2, HTR5A ag 1.1, CR mimetic SO 65.1*, CR mimetic CP 97.1 and DHE counter 88.4.
For CC1CCCC(C)N1C(=O)COC(=O)C12CC3CC(CC(Cl)(C3)C1)C2 (stereo unspecified) the results were PvdQ inh -7.0, MOR-DOR ag 3.2, HTR5A inv ctr 12.7, OPRM1-OPRD1 inv -16.7, HTR5A ag -3.5 and CR mimetic SO 108.7.
For COc1c(O)c(=O)n2c3ccccc3c3ccnc1c32 the results were PvdQ inh -16.7, MOR-DOR ag -0.9, HTR5A inv ctr 20.3, OPRM1-OPRD1 inv 4.4, HTR5A ag 1.0, CR mimetic SO 62.4*, CR mimetic CP 88.6 and DHE counter 95.2.
CCCCS(=O)(=O)N1CCC(C(=O)NCC2CCCO2)CC1 (stereo unspecified) was read as PvdQ inh -11.4, MOR-DOR ag -1.2, HTR5A inv ctr 2.7, OPRM1-OPRD1 inv 5.8, HTR5A ag -0.7 and CR mimetic SO 111.0.
For COc1ccc(S(=O)(=O)Nc2ccc(F)c(F)c2)cc1Cl the results were PvdQ inh -0.8, MOR-DOR ag 5.2, HTR5A inv ctr 16.1, OPRM1-OPRD1 inv -28.5, HTR5A ag 1.2, CR mimetic SO 123.2, CR mimetic CP 98.7 and DHE counter 108.9.
